From the supplement of paper PMC12669797
Where “and” joins values, the source holds several entries; their conditions need not be identical. Identical values can stand only once.

Assays:
ES2 = experiment: cell viability relative to DMSO control (MTS) (fraction of DMSO control); higher = more viable cells / less growth inhibition; conditions: 10 µM; 48 h
Procedure, shortened: (§1)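 TOV-21G and ES2 clear cell carcinoma cells were plated in 96-well plates at 5000 cells per well, grown for 24 h, and then exposed to a 367-compound […] library at a final concentration of 10 µM, with vehicle alone in control wells. An MTS assay (CellTiter 96 AQueous One Solution) was read 48 h later according to the manufacturer's protocol. Viability is reported as a fraction of the vehicle control.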

TOV-21G = experiment: as above; conditions: 10 µM; 48 h
Procedure, shortened: as §1

Structure (SMILES) | cell viability (ES2) | cell viability (TOV-21G)
CC(C)[C@H](CO)Nc1nc(Nc2cccc(Cl)c2)c2ncn(C(C)C)c2n1 [Purvalanol A] | 0.815 | 0.652
CNC(=O)c1ccccc1Sc1ccc2c(/C=C/c3ccccn3)n[nH]c2c1 [Axitinib] | 0.917 | 0.841
Cc1ccc(-c2cn3c4c(sc3n2)CCCC4)cc1 [Pifithrin-a (cyclic)] | 1.03 | 1.11
CC(C)C[C@@H](N)[C@H](O)C(=O)N[C@H](C(=O)N[C@H](C(=O)N[C@@H](CC(=O)O)C(=O)O)C(C)C)C(C)C [Amastatin] | 0.963 | 1.02
COc1cccc(-c2cc(=O)c3ccccc3o2)c1N | 0.798 and 0.451 | 0.852 and 0.84
COc1cc2/c(=N/c3ccc(Br)cc3F)nc[nH]c2cc1OCC1CCN(C)CC1 [Vandetanib] | 0.577 | 0.436
CC(C)C(C(=O)O)N1C(=O)C(=Cc2ccc(Br)cc2)SC1=S (configuration not stated) | 1.11 | 1.16
C=CC[C@@H]1/C=C(\C)C[C@H](C)C[C@H](OC)[C@H]2O[C@@](O)(C(=O)C(=O)N3CCCC[C@H]3C(=O)O[C@H](/C(C)=C/[C@@H]3CC[C@@H](O)[C@H](OC)C3)[C@H](C)[C@@H](O)CC1=O)[C@H](C)C[C@@H]2OC | 0.941 | 0.964
O=C(CCCCCN1C(=O)c2cccc3cccc(c23)C1=O)NO [Scriptaid] | 0.311 | 0.367
CCNCCCNCCCCNCCCNCC [N1,N12-Diethylspermine (BESpm)] | 1 | 0.731
N=C(N)NC(=O)c1nc(Cl)c(N)nc1N [Amiloride] | 1.16 | 1.24
